Records with an inconclusive call do not appear. Unmarked numbers belong to inactive results. Calls follow the shape of the dose curve; as a rule, active = well fitted cell-killing curve with a large enough effect; inconclusive = small, poorly fitted or top-dose-only effect; inactive = no such curve, though single readings can be large or run the other way.
Experiment: qHTS of pediatric cancer cell lines to identify multiple opportunities for drug repurposing: Primary screen for NB-EBc1 cells (AID 1347095)
Details: NB-EBc1 neuroblastoma viability, CellTiter-Glo luminescence, 48 h; series mostly up to 46 µM; activity change, negative = cytotoxic: at the top concentration
Excerpt: Drug repurposing or repositioning has been offered as a strategy for drug development in oncology programs. This approach has special potential for childhood cancers and other rare or orphan diseases, where the expected return on new drug development has been a disincentive to pharmaceuticals. […] In this project we exploit the poly-pharmacology of drugs to discover new indications via phenotypic screening of a panel of 19 well-characterized cell lines derived from solid tumors seen in children and adolescents. The goal is to identify approved drugs with previously unrecognized anticancer properties that has the potential to reveal new mechanisms and biological processes involved in carcinogenesis or drug resistance. We employed a titration-based paradigm (quantitative high-throughput screening or qHTS), where all compounds were tested at multiple concentrations for their effect on cell viability. Concentration-response curves (CRCs) were derived directly from the primary screen, and both potency and efficacy values were used to identify compounds with robust bioactivity profiles. We screened the NIH Chemical Genomics Center (NCGC) Pharmaceutical Collection (NPC) and Mechanism Interrogation Plate (MIPE) small molecule collections of approved and investigational compounds against these cell lines; and measured metabolically active cells after 48 hours of compound treatment as a proxy for cell viability. […] Assay Submitter: Nathalia J. Martinez, National Center for Advancing Translational Sciences, National Institutes of Health, Rockville, MD, USA; email: natalia.martinez@nih.gov Shen, M et al. Quantitative high-throughput phenotypic screening of pediatric cancer cell lines identifies multiple opportunities for drug repurposing. Oncotarget 2017 Dec 19;9(4):4758-4772. PMID 29435139.
The cells were obtained from University of North Carolina (UNC), Pediatric Preclinical Testing Program (PPT), and Coriell Institute (CI). qHTS cell viability assay: Cells were assayed in growth media at a density of 500-1,000 cells/well. Five microliters of cells were dispensed into 1,536-well, white, solid-bottom, TC-treated plates (Greiner Bio One) using a multidrop dispenser and incubated at 37 degrees C, 5% CO2, under a humidified atmosphere for 5 hours. Twenty-three nanoliters of compounds and controls (neutral control DMSO or positive control bortezomib at final concentration of 2.3 µM) were subsequently transferred by Kalypsys pintool. For primary screens, the MIPE collection was tested at 11-point dilutions (final concentrations range from 0.78 nM to 46 µM) and the NPC collection at 8-point dilutions (final concentrations range from 0.59 nM to 46 µM). Compounds tested in follow-up screens were assayed at 11-point dilutions. Cells were incubated for 48 hours, followed by addition of 3 µL of CellTiter-Glo (Promega). After a 15 min incubation at room temperature, samples were analyzed for luminescence intensity using a ViewLux High-throughput CCD imager equipped with clear filters.

SMILES	activity change, negative = cytotoxic
C[C@@H]1O[C@@H](OC[C@H]2O[C@@H](Oc3c(-c4ccc(O)c(O)c4)oc4cc(O)cc(O)c4c3=O)[C@H](O)[C@@H](O)[C@@H]2O)[C@H](O)[C@H](O)[C@H]1O	18.3%
CCN[C@H]1CN(CCCOC)S(=O)(=O)c2sc(S(N)(=O)=O)cc21	8.86%
CC(=O)Nc1ccccc1	9.06%
Cc1ccc2c(c1)c1c3n2CCNC3CCC1 (stereo not given)	-6.29%
O=C(O)CCCc1ccccc1	17.3%
Cc1cc(-n2nc3ccc(Cl)cc3n2)c(O)c(C(C)(C)C)c1	28.1%
O=C(CCBr)N1CCN(C(=O)CCBr)CC1	-5.65%
O=C(/C=C/c1ccc(O)c(O)c1)O[C@@H]1C[C@@](OC(=O)/C=C/c2ccc(O)c(O)c2)(C(=O)O)C[C@@H](O)[C@@H]1O	11.8%
CC(C)C[C@@H](N)C(=O)O	15.8% [at 16.1 µM]
CC(C(=O)O)c1ccc2c(c1)Cc1cccnc1O2 (stereo not given)	9.44%
CC(=O)[C@@]1(O)CC[C@H]2[C@@H]3C[C@H](C)C4=CC(=O)C=C[C@]4(C)[C@@]3(F)[C@@H](O)C[C@@]21C	17.9%
Cc1cc(OI)c(C(C)C)cc1-c1cc(C(C)C)c(OI)cc1C	12.2%
Cc1ccc(S(=O)(=O)NC(=O)NC2CCCCC2)cc1	9.58%
CCCNC(C)(C)COC(=O)c1ccccc1	5.9%
CCCCCCCCCCCCCCCCCCO	7.82%
CC1CC(OC(=O)c2ccccc2O)CC(C)(C)C1 (stereo not given)	8.79%
CCCCCCCCCCCCCCCCN	23.4%
NC(=O)CCCCC1CCSS1 (stereo not given)	15.5%
Cc1cc(=O)[nH]c(=S)[nH]1	23%
O=C(O)c1ccccc1OP(=O)(O)O	15.6%

SMILES	activity change, negative = cytotoxic
CC(CN(C)C)C(C)(O)Cc1ccc(Cl)cc1 (stereo not given)	13%
O=C(O)CNC(=O)c1ccccc1I	7.14%
CCOC(=O)OC(C)OC(=O)[C@@H]1N2C(=O)[C@@H](NC(=O)[C@H](N)c3ccccc3)[C@H]2SC1(C)C (stereo not given in full)	25.1%
NC(=O)CC[C@@H](N)C(=O)O	5.86%
C=CCNC(N)=S	28.5%
Cc1cc(NC(=O)C2=C(O)c3ccccc3S(=O)(=O)N2C)no1	18.6%
NS(=O)(=O)c1cc2c(cc1C(F)(F)F)NCNS2(=O)=O	-11.7%
COC(=O)c1ccccc1C(=O)c1ccc(OCCN2CCCCC2)cc1	2.14%
C[N+](C)(C)CC[N+]1(C)Cc2c(Cl)c(Cl)c(Cl)c(Cl)c2C1	8.54%
OCC(O)CS (stereo not given)	11.9%
CCOc1ccc(C(=O)OCCN(CC)CC)cc1	5.34%
C[C@@H]1CCC[C@H](C)N1	12%
O=c1[nH]c(=O)c2ccccc2o1	20.8%
CCN(CC)S(=O)(=O)c1ccc(C(=O)O)cc1	5.81%
C[C@@H](c1ncncc1F)C(O)(Cn1cncn1)c1ccc(F)cc1F (stereo not given in full)	5.43%
COc1ccc(Cc2cnc(N)nc2N)cc1OC	19.9%
CCCCCC(C)N (stereo not given)	22.2%
C=CCSCC1Nc2cc(Cl)c(S(N)(=O)=O)cc2S(=O)(=O)N1 (stereo not given)	14.8%
O=C(O)CCCCC1CCSS1 (stereo not given)	18.8%
C[C@]1(Cn2ccnn2)[C@H](C(=O)O)N2C(=O)C[C@H]2S1(=O)=O	18.2%

— PubChem BioAssay (NCATS)
